Where “and” joins values, the source holds several entries; their conditions need not be identical. Equal values may be shown once. Inconclusive results are not listed. A number with no mark means an inactive call. Calls of active or inactive are those of the source. The call rests on the fitted dose curve; in most records, active means well fitted curve in the direction sought with a large enough effect; inconclusive means small, poorly fitted or top-dose-only effect, or another doubt; inactive means no such curve, though single readings can be large; an effect the other way counts as inactive or inconclusive.

A short description of assay [1]: Viability qHTS for spleen associated tyrosine kinase inhibitor (SYKi) drug resistant MV4-11 cells (AID 1963824). Further: nearly all actives have a fitted effect of over 35% in size. In outline: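 SYK inhibitor-resistant MV4-11 AML cells, 500 per well, added to predispensed compounds and incubated 72 hr at 37 C, 5% CO2. Viability measured by CellTiter-Glo luminescence after 10 min at room temperature.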
A short description of assay [2]: Quantitative highthroughput screen to assess conditional lethalithy of NOMO1 cells grown in RPMI1640 with untreated serum (RPMI+s) (AID 1963876). Further: nearly all actives have a fitted effect of over 35% in size.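 On Viability: 100% = DMSO wells and 0% = empty wells without cells.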 The method in brief:
(§1)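 Each medium arm—HPLM with 10% dialyzed FBS, or RPMI1640 with 5 mM glucose and 10% untreated or dialyzed FBS—was screened against an 11-point, 3-fold compound titration for 48 h at 37 °C, with CellTiter-Glo luminescence as endpoint.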

A short description of assay [3]: Quantitative highthroughput screen to assess conditional lethalithy of NOMO1 cells grown in RPMI1640 with dialyzed fetal bovine serum (RPMI+ds) (AID 1963877). Further: nearly all actives have a fitted effect of over 30% in size.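 On Viability: series mostly up to about 46 µM; 100% = DMSO control wells and 0% = empty wells.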 In outline: as §1
Assay [4] can be described thus: Quantitative highthroughput screen to assess conditional lethalithy of NOMO1 cells grown in Human Plasma-Like Medium with dialyzed fetal bovine serum (HPLM+ds) (AID 1963878). Further: nearly all actives have a fitted effect of over 35% in size.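 On Viability: 100% = DMSO wells and 0% = empty wells on each plate.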 The method in brief:
as §1

The nature of assay [5]: Quantitative highthroughput screen to assess conditional lethalithy of P12 Ichikawa cells grown in Human Plasma-Like Medium with dialyzed fetal bovine serum (HPLM+ds) (AID 1963879). Further: nearly all actives have a fitted effect of over 35% in size. On Viability: series mostly up to about 46 µM. The conditions noted are these: Potency: viability. In outline: as §1
The nature of assay [6]: Quantitative highthroughput screen to assess conditional lethalithy of P12 Ichikawa cells grown in RPMI1640 with dialyzed fetal bovine serum (RPMI+ds) (AID 1963880). Further: nearly all actives have a fitted effect of over 35% in size.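 On Viability: 100% = DMSO wells and 0% = empty wells on each plate.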 The conditions noted are these: Potency: P12-Ichikawa viability. The method in brief: as §1
Assay [7] in a line: Quantitative highthroughput screen to assess conditional lethalithy of P12 Ichikawa cells grown in RPMI1640 with untreated serum (RPMI+s) (AID 1963881). Further: nearly all actives have a fitted effect of over 35% in size.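 On Viability: series mostly up to about 46 µM; 100% = DMSO wells and 0% = empty wells without cells.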 The conditions noted are these: Potency: viability. The method in brief: as §1
Assay [8] can be described thus: Quantitative highthroughput screen to assess conditional lethalithy of SEM cells grown in Human Plasma-Like Medium with dialyzed fetal bovine serum (HPLM+ds) (AID 1963882). Further: nearly all actives have a fitted effect of over 35% in size. On Viability: series mostly up to about 46 µM. The method in brief: as §1
Assay [9] in a line: Quantitative highthroughput screen to assess conditional lethalithy of SEM cells grown in RPMI1640 with unreated serum (RPMI+s) (AID 1963883). Further: nearly all actives have a fitted effect of over 35% in size.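 On Viability: 100% = DMSO wells and 0% = empty wells without cells.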 In outline: as §1
A short description of assay [10]: Quantitative highthroughput screen to assess conditional lethalithy of SEM cells grown in RPMI1640 with dialyzed fetal bovine serum (RPMI+ds) (AID 1963884). Further: nearly all actives have a fitted effect of over 35% in size.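 On Viability: series mostly up to about 46 µM; 100% = DMSO control wells and 0% = empty wells without cells.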 The method in brief:
as §1

Assay [11] in a line: Cellular viability qHTS for adrenocortical cancer (ACC) cell line SW-13 (AID 1963989). Further: nearly all actives have a fitted effect of over 65% in size.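 On activity (max response): cells grown in serum-free medium with ITS supplement; on the % scale 0 is the no-effect control and ±100 the full control effect.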 The following applies: SW-13 ACC cells viability, CellTiter-Glo, 48 h; activity (max response): hits give low values. The method in brief: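 48 h treatment, SW-13 in ITS/DMEM serum-free; doses up to 46 uM; readout CellTiter-Glo luminescence; curve fit four-parameter logistic.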
A short description of assay [12]: Cellular viability qHTS for adrenocortical cancer (ACC) cell line NCI-H295R (AID 1963990). Further: nearly all actives have a fitted effect of over 60% in size. In outline: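 Compound titrations (up to 46 uM final) are applied to NCI-H295R cultures for 48 h at 37C. Viable cell number is estimated by CellTiter-Glo signal, normalised to DMSO and doxorubicin controls.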
Potency means the concentration at half of the fitted maximal effect.

Consider `CC(=O)NC(C(=O)O[C@H]1CCC(C)(C)[C@@H]2CC=C3C(=O)OCC3(O)[C@@]12C)C(C)C` (stereo partly drawn), for which the Potency in assay [1] was 3.6 µM (active).

Turning to `c1ccc(-c2cnc(Nc3ccc(OCCN4CCCC4)cc3)s2)cc1`, the Potency in assay [1] was 0.0206 µM (active).

As to `C/C(=C/CO)CC[C@H]1[C@]2(C)C[C@H](O)CC(C)(C)[C@H]2CC[C@]1(C)O`, the Potency entry in assay [1] was “inactive”.

On to `COc1ccc2c(c1)C(c1ccc(F)cc1)=C(CN1CCCC1)CO2`, for which the Potency in [1] is 20.9 µM (active).

For the compound `COc1cc(N2CCC(N3CCN(C)CC3)CC2)ccc1Nc1ncc(Cl)c(-c2c[nH]c3ccccc23)n1`, in assay [1], the Potency is 0.0116 µM (active).

As to `O=C(Cc1c(F)cccc1F)Nc1cc(OCc2ccc(Cl)cc2)ccn1`, the Potency in [1] was 14.6 µM (active).

As to `CC12CCC3c4ccc(OC5OC(C(=O)O)C(O)C(O)C5O)cc4CCC3C1CCC2O` (stereo not drawn), the Potency entry in [1] is “inactive”.

Regarding `CC(=O)OC1CC2C3(C)CCC(OC(=O)CC(=O)O)C(C)(C)C3CCC2(C)C2(C)CCC(C3(C)CCC(=O)O3)C12` (stereo not drawn), the Potency in assay [1] is 6.32 µM (active).

In the case of `COc1cc(O)c2c(c1)C1(OC2=O)C(C)=CC(=O)C1O` (stereo not drawn), the Potency in assay [1] is 16.4 µM (active).

For `COc1cc2ncnc(Nc3ccc(NC(=O)c4ccccc4)cc3)c2cc1OC`, the Potency in [1] was 4.61 µM (active).

In the case of `Cc1ccc(CNc2ncnc3ccc(-c4ccc(CO)o4)cc23)o1`, the Potency in [1] is 5.17 µM (active).

On to `Cc1ccc(Cl)c(Nc2ccccc2C(=O)O)c1Cl`, for which the Potency in assay [1] was 15 µM (active).

As to `COc1cc(-c2nc(N[C@H](CO)Cc3ccccc3)ccc2C(=O)NCCOc2ccccc2)cc(OC)c1OC`, in [1], the Potency is 25.9 µM (active).

Consider `CC(C)=CCc1cc(O[C@@H]2O[C@H](CO[C@@H]3OC[C@](O)(CO)[C@H]3O)[C@@H](O)[C@H](O)[C@H]2O)ccc1O`, for which, in assay [1], the Potency result was “inactive”.

Consider `CC1(C)CC[C@]2(C(=O)O[C@@H]3O[C@H](CO[C@@H]4O[C@H](CO[C@@H]5O[C@H](CO)[C@H](O)[C@H](O)[C@H]5O)[C@@H](O)[C@H](O)[C@H]4O)[C@@H](O)[C@H](O[C@@H]4O[C@H](CO)[C@@H](O)[C@H](O)[C@H]4O)[C@H]3O)[C@H](O)C[C@]3(C)C(=CCC4[C@@]5(C)CC[C@H](O[C@@H]6OC[C@@H](O)[C@H](O)[C@H]6O)[C@@](C)(C(=O)O)C5CC[C@]43C)[C@@H]2C1` (stereo partly drawn), for which the viability, % of control in [1] was 90.5% [at 9.25 µM].

On to `CC(C)=CCC/C(C)=C/Cc1ccc(O)c(C2OC(=O)c3cc(C(=O)O)cc(O)c32)c1O` (stereo not drawn), for which the Potency result in assay [1] was “inactive”.

Consider `C/C=C/C=C/c1cc2c(C=O)c(O)c(CC=C(C)C)cc2o1`, for which the Potency in assay [1] was 18.4 µM (active).

As to `CC(C)(C)c1ccc(C(=O)Nc2cc(Cl)c(Br)cc2C(=O)O)cc1`, the Potency in assay [1] is 16.4 µM (active).

On to `O=C(O)c1cccc(CN2C(=O)/C(=C(\c3ccccc3)c3ccc(Cl)cc3)c3ccccc32)c1`, for which the Potency in assay [1] is 20.6 µM (active).

In the case of `C=C1C(=O)O[C@@H]2C[C@@]3(C)C[C@@H](O)C[C@H](C)C3=C[C@H]12`, the Potency in [1] is 3.66 µM (active).

On to `CN1CCC(c2c(O)cc(O)c3c(=O)cc(-c4ccccc4Cl)oc23)C(O)C1` (stereo not drawn), for which, in [1], the Potency was 0.206 µM (active).

As to `C[C@@]12CC[C@@H]3[C@@](CC[C@H]4[C@@]3(C)CCC[C@@]4(C)C(=O)O)(CC1=O)C2`, the Potency result in assay [1] is “inactive”.

Consider `O=C(Nc1cccc(Br)c1)c1cccc(S(=O)(=O)N2CCCCCC2)c1`, for which the Potency in assay [1] is 5.25 µM (active). For the same compound, the Potency entry in [2], in assay [3] and in [4] was “inactive” each time.

`C=C(C)[C@@]1(O)C[C@@]2(C)C(=CC1=O)CC[C@@H](O)[C@@H]2C`: in assay [1], the Potency result was “inactive”.

On to `Cc1cc(NC(=O)Nc2ccc(N(C)C)cc2)c2cc(F)cc(F)c2n1`, for which the Potency in assay [1] was 10.2 µM (active). The Potency result in [2], in [3], in assay [4], in assay [5], in assay [6] and in assay [7] was “inactive” in each case. The Potency entry in [8], in assay [9], in assay [10] and in [12] was “inactive” in each case. In [11], the activity (max response) is -2.18%.

With `COc1ccc(S(=O)(=O)Nc2c(C)cc(C)cc2C)cc1`, the Potency in [1] was 20.6 µM (active).

For `CNC1CCC(N(Cc2cccc(-c3ccncc3)c2)C(=O)c2sc3ccccc3c2Cl)CC1` (stereo not drawn), the Potency in assay [1] is 5.8 µM (active) and 5.25 µM (active); in assay [2] it was 3.32 µM (active); in [3], 16.6 µM (active); in [4] it was 1.48 µM (active); in assay [5] it was 1.18 µM (active); in assay [6] it was 1.66 µM (active). The Potency is 2.09 µM (active) in assay [7]; 1.32 µM (active) in [8]; 0.372 µM (active) in assay [9]; 0.833 µM (active) in assay [10]; 10 µM (active) in [11]; 6.31 µM (active) in assay [12].

Turning to `COC(=O)[C@]1(Cc2ccc(O)c(CC=C(C)C)c2)OC(=O)C(O)=C1c1ccc(O)cc1`, the Potency in assay [1] is 8.93 µM (active).
